Screening results (PubChem)
TDP1 cell CPT: DT40-hTDP1 cell growth loss with CPT; Potency, µM (highest dose often 46.2 µM), without a hit: at the highest dose activity change, negative = growth inhibition, usual class: inhibitors; chicken DT40 Tdp1-/-;hTDP1 cells + 20 nM CPT, ATP luminescence, 48 h; actives 12% (n = 420,000); AID 686979; also: potency is read from the fitted curve at half-maximal effect; nearly all actives have a fitted effect of over 55% in size
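Chicken DT40 Tdp1-/- cells complemented with human TDP1, 400 cells/well, exposed to compounds plus 20 nM camptothecin for at least 48 h at 37 C; viability read as ATP content by CellTiter-Glo luminescence.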
HT1080 IDH1KD tx: HT-1080 IDH1 knockdown cell toxicity (counter line); HT-1080 IDH1 knockdown viability, ATP luminescence, 48 h; Potency, µM (top dose mostly 46.1 µM), inactives show top-dose activity, negative = toxicity, hits mostly cytotoxic; actives 2% (n = 360,000); AID 686971;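 also: potency is read from the fitted curve at half-maximal effect; 0% = DMSO wells and -100% = cell-free medium wells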
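Knockdown cells (IDH1KD HT-1080) received compounds 2 h after plating at 750 cells/well and were kept 48 h at 37 °C in 5% FBS RPMI. A CellTiter-Glo luminescence read gave % activity for curve fitting.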
TDP1 cell noCPT: qHTS for Inhibitors of human tyrosyl-DNA phosphodiesterase 1 (TDP1): qHTS in cells in absence of CPT; DT40 Tdp1-/- hTDP1 cells, no CPT, ATP luminescence, 48 h; Potency, µM (series often up to 46.2 µM), for inactives: at the top dose activity change, negative = growth inhibition, usual class: inhibitors; actives 15% (n = 420,000); also: potency is read from the fitted curve at half-maximal effect; nearly all actives have a fitted effect of over 55% in size
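A cellular qHTS used chicken DT40 cells lacking endogenous Tdp1 but carrying stably transfected human TDP1. Compounds were applied without camptothecin, and cell growth kinetics were judged by ATP-dependent luminescence after ≥48 hr.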
IL-1B inflam inh: inflammasome signaling inhibition, IL-1 beta readout | THP-1 LPS/ATP IL-1B secretion, AlphaLISA, 16 h; hits give low values | activity change, % at 57.5 µM | actives 4.7% (n = 360,000) | AID 743279; in the data active = activity change below about -50%; inconclusive = mostly about -30% to -49%
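THP-1 cells pretreated 1 hr with compounds (up to 57.5 uM final), then stimulated with LPS (250 ng/mL final) plus ATP (1.25 mM final); secreted IL-1B measured by AlphaLISA after 16 hr, decreased signal indicating inhibition.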
HT1080NT lethal: kills 2HG-producing HT-1080-NT fibrosarcoma cells | HT-1080-NT fibrosarcoma viability, CellTiter-Glo ATP luminescence, 48 h | Potency, µM (titrated, usually from 46.1 µM), for the others: top-dose activity, negative = less viability, actives largely listed as cytotoxic | actives 1.6% (n = 360,000) | AID 686970;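 also: NT is the 2HG producing partner of a matched IDH1 knockdown line; potency is read from the fitted curve at half-maximal effect; 0% = DMSO-treated cells and -100% = media-only wells without cells; nearly all actives have a fitted effect of over 55% in size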
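Viability by CellTiter-Glo luminescence after 48 h compound exposure at 37C of HT-1080-NT cells (750/well, RPMI, 5% FBS). % activity scaled between DMSO wells and medium-only wells, then curve-fitted and categorized by curve class.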
ELG1 DNA repair: blocks ELG1-dependent DNA repair in HEK293T cells; HEK293T ELG1-luciferase reporter, luminescence, 16 h; DNA damage induced by 5-fluorouridine; Potency, µM (titrated, usually from 46.1 µM), for the others: at the highest dose activity change, negative = inhibition, usual class: inhibitors; actives 2.3% (n = 330,000); AID 504467; also: potency is read from the fitted curve at half-maximal effect; nearly all actives have a fitted effect of over 55% in size
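Luminescence from the luciferase reporter, measured 30 min after ONE-Glo reagent at room temperature, was the read-out. Beforehand, 2,000 cells per well were exposed for 16 hr at 37 °C to 5-fluorouridine together with compound or vehicle.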
Active calls of the source: *; ? = inconclusive; . = no result shown; [ ] = remark or other dose. Rows were chosen to be rich in hits. Some 19% of all compounds tested hit in one or more screens of this group. Unless noted, calls follow the shape of the dose curve; as a rule, active = well fitted curve in the direction sought with a large enough effect; inconclusive = small, poorly fitted or top-dose-only effect, or another doubt; inactive = no such curve, though single readings can be large; an effect the other way counts as inactive or inconclusive. Unless noted, % is scaled to controls: 0 for no effect and ±100 for the full control effect.

SMILES	TDP1 cell CPT	HT1080 IDH1KD tx	TDP1 cell noCPT	IL-1B inflam inh	HT1080NT lethal	ELG1 DNA repair
Cc1cc(C(=O)NC2CCCN(Cc3ccc(Cl)cc3)C2)c(C)o1 (stereo unspecified)	?	2%	?	3	-2%	-7%
CCN(CC)S(=O)(=O)c1cccc(NC(=O)c2ccc(SC)cc2OC)c1	26µM*	-18%	7.3µM*	.	-7%	?
CC(NCc1cc(Br)ccc1OCC(N)=O)C12CC3CC(CC(C3)C1)C2 (stereo unspecified)	?	-21%	18µM*	-61*	-20%	?
Cc1ccc(Cn2c(CNC(=O)c3cccc(C)c3)nc3ccccc32)cc1	-20%	.	?	.	.	.
COCCN(C(=S)Nc1ccc(C)cc1C)C(C)c1ccco1 (stereo unspecified)	4%	14%	?	0	?	10%
Cc1ccc(C(=O)NCC(c2cccs2)S(=O)(=O)c2cccs2)cc1C (stereo unspecified)	12µM*	.	21µM*	.	.	.
O=C(Nc1ccc(-c2cn3ccccc3n2)cc1)c1cccs1	18µM*	?	15µM*	-93*	-29%	?
O=C(O)c1cccc(NC(=S)N/N=C/c2ccccc2OCc2cccc(Br)c2)c1	23µM*	9%	?	7	1%	4%
COc1ccc(CNC(=O)Cn2ccc3cc(S(=O)(=O)N4CCCC4)ccc32)c(OC)c1	-29%	.	?	.	.	.
COC(=O)CN(C#N)c1nc(NCc2ccccc2)nc(OC)n1	?	3%	?	-67*	4%	20%
CCOc1ccc(CCNC(=O)CCCn2c(=O)c3cccn3c3ccccc32)cc1	18µM*	.	23µM*	.	.	.
CCN(C(=O)CN1C(=O)CN(C)C1=O)c1cccc2ccccc12	12µM*	-11%	?	?	3%	5%
COc1cc(/C=C(\C#N)C(=O)Nc2ccc(C)cc2)ccc1OCc1cc(=O)n2nc(C)sc2n1	-19%	.	-12%	.	.	.
COc1ccc2nc(C)cc(N3CCN(c4ccccc4)CC3)c2c1	21µM*	-27%	18µM*	-65*	?	-13%
COc1ccccc1C(=O)Nc1nc(-c2ccc(S(=O)(=O)N3CCOCC3)cc2)cs1	2.6µM*	?	2.3µM*	?	?	5.2µM*
O=C(c1ccc(Oc2ccc(C(F)(F)F)cn2)cc1)N1CCN(c2ccccc2)CC1	-9%	-26%	29µM*	-10	-14%	-5%
CC1CCN(c2nc(-c3cccnc3)nc3scc(-c4ccccc4)c23)CC1	?	4%	-17%	81	-10%	15%
O=C(Nc1sc2c(c1C(=O)NCc1cccnc1)CCCC2)c1ccco1	-23%	-12%	-21%	-68*	-23%	-21%
O=C1C2=C(c3ccccc31)[N+](=O)C1CCCCC1N2[O-] (stereo unspecified)	23µM*	10%	15µM*	0	15%	?
C=C(C)CNC(=S)NNC(=O)c1ccco1	2%	?	1%	-8	2µM*	-12%
Cc1ccc(NC(=O)CSC(C)C(=O)OCc2cc(=O)oc3cc(O)ccc23)cc1 (stereo unspecified)	-11%	6%	-27%	10	-1%	.
O=C(Nc1cccc(N2CCC(NCc3cnn(-c4cccc(F)c4)c3)CC2)c1)c1ccncc1	-7%[9.04 µM]	.	?	.	.	.
COc1cc2c(cc1OC)C(c1cc(OC)c(O)c(OC)c1)CC(=O)N2 (stereo unspecified)	16%	.	0%	.	.	.
CC(=O)N1N=C(c2ccc(Br)cc2)CC1c1ccc(Br)cc1 (stereo unspecified)	-16%	1%	-16%	30	-1%	.
CCCc1nc(SCC(=O)NC2CCCC2)c2ccccc2n1	?	-1%	?	-58*	-14%	-2%
SMILES	TDP1 cell CPT	HT1080 IDH1KD tx	TDP1 cell noCPT	IL-1B inflam inh	HT1080NT lethal	ELG1 DNA repair
CCOc1ccc(NC(=O)CN(C)C2=NS(=O)(=O)c3ccccc32)cc1	-19%	4%	-25%	12	5%	.
O=[N+]([O-])c1cc(C(F)(F)F)ccc1NCCCCNS(=O)(=O)c1ccc2ccccc2c1	21µM*	?	23µM*	10	-5%	2%
Cc1ccccc1CN1CCN(c2nc3ccccc3s2)CC1	18µM*	-8%	-15%	18	-3%	?
CCOC(=O)[C@@H]1[C@H]2COc3ccccc3[C@@H]2N2C(=O)N(c3ccc(C(F)(F)F)cc3)C(=O)[C@]12C	18µM*	-8%	?	0	9%	.
COC(=O)C[C@H]1C=C[C@H](NC(=O)c2ccccn2)[C@@H](CO)O1	-8%	19%	-1%	10	4%	.
Cc1nc(-c2ccc(C(=O)Nc3cccc(F)c3)cc2)cs1	-28%	?	?	-24	?	?
CC(C)OCCCn1c(SCc2ccccc2Cl)nc2c(sc3ccccc32)c1=O	1%	.	-19%	.	.	.
[O-][N+](=NC1C=Cc2ccccc21)C1C=Cc2ccccc21 (stereo unspecified)	-5%	.	-16%	.	.	.
COc1ccc(NC(=O)CC(c2ccc(F)cc2)c2ccc(OC)cc2)cc1 (stereo unspecified)	?	0%	15µM*	-14	5%	-11%
CC(NC(=S)Nc1cccc(C(F)(F)F)c1)C(C)(C)C (stereo unspecified)	?	?	16µM*	-81*	?	?
COc1ccccc1Oc1ccnc2cc(Cl)ccc12	?	-11%	?	0	-20%	1%
C=CCNc1nc(NCc2ccco2)nc(OCC)n1	21µM*	3%	?	-11	2%	12%
CSc1ccccc1NC(=O)c1cccc(S(=O)(=O)N2CCN(C)CC2)c1	-7%	0%	-3%	14	22%	?
Cc1ccc(S(=O)(=O)CCC(=O)N2CCN(c3ccccc3O)CC2)cc1	-15%	2%	3%	?	-6%	-19%
O=C(Nc1ccc(C(=O)NCCCN2CCN(c3ccccc3)CC2)cc1)C1=CSCCO1	?	-22%	-26%	5	-16%	0%
CC(C)(C)NC(=O)c1cc([N+](=O)[O-])ccc1N1CCCCC1	-13%	4%	?	11	0%	0%
COc1ccc(N2CCN(C(=O)COC(=O)c3cccc(S(=O)(=O)Nc4cccc(C)c4)c3)CC2)cc1	16µM*	-4%	?	25	-2%	-9%
CN(CC(=O)Nc1cccc(S(=O)(=O)N2CCOCC2)c1)CC(=O)Nc1ccc(Cl)c(C(F)(F)F)c1	15µM*	-27%	7.3µM*	-26	-12%	13µM*
